# High-throughput results from PubChem BioAssay.
# ERa SRC1 inh: ER-alpha (human) coactivator binding inhibition | TR-FRET ER-alpha LBD / SRC-1 peptide, estradiol-bound | inhibition, % at 25.6 µM | 86,000 tested, 1.7% active | AID 629; in the data active means inhibition above about 50%;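 further: 0% = receptor plus peptide control and 100% = peptide only without receptor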
# ERa SRC1 pot: ER-alpha (human) coactivator binding potentiation. TR-FRET ERalpha-LBD/SRC-Cy5 coactivator binding, 2 h; 100 = basal binding, no effect. P03372. 86,000 tested, 1.3% active. coactivator binding (% of control), % at 25.6 µM; in the data active means activity above about 200%;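 further: binding measured in presence of low estradiol as agonist stimulus; 0% = peptide alone without receptor and 100% = receptor with peptide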
# ERb coact inh: ER-beta (human) coactivator binding inhibition. 86,000 tested, 1.3% active. TR-FRET ER-beta LBD / SRC1-Cy5 peptide binding; receptor agonist-loaded with 1 µM estradiol. Q92731. inhibition, % at 25.6 µM. AID 633;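 active means compounds whose percent inhibition of the receptor-coactivator binding signal exceeds about 50% in the single-dose screen, limit read from the data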;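 further: 0% = receptor plus peptide wells without compound and 100% = peptide-only wells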
# Smad3 inh: blocks human Smad3 binding to FoxH1 peptide | P84022 | 88,000 tested, 0.29% active | AID 630 | TR-FRET Smad3/Dy647-FoxH1 peptide binding, europium anti-His | inhibition, % at 25 µM;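 active means compounds that reduce the energy-transfer binding signal between the protein and its labelled peptide by more than half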;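 further: 0% = Smad3 plus labelled peptide maximal FRET and 100% = peptide-only background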
# Target sequence (P84022 whole entry, looked up): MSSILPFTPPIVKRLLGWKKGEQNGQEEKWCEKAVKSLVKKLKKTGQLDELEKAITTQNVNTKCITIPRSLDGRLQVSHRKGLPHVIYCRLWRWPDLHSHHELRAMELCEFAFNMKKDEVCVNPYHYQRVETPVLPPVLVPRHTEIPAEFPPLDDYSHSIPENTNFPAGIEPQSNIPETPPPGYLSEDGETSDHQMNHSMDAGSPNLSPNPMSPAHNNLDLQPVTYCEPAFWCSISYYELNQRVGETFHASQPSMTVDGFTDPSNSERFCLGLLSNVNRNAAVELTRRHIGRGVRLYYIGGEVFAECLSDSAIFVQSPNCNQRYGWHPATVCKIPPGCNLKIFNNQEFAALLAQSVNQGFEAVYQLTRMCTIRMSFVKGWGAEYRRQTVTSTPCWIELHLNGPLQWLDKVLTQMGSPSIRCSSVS
# Calb biofilm kill: kills Candida albicans biofilms; C. albicans biofilm + clotrimazole, Alamar Blue; inhibition, % at 6 µM; 85,000 tested, 0.14% active; AID 834;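 active means inhibition above 20%; inactive means inhibition below 20%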;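 further: preformed 24 hr biofilms exposed to compound for 48 hr; 0% = biofilm without compound and 100% = blank killed by clotrimazole plus chlorhexidine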
# The depositor's hits bear a star; nt = no result given; [ ] = dose if it differs, or a comment. An excerpt weighted towards active compounds, which were near 3.8% of everything screened.
SMILES,ERa SRC1 inh,ERa SRC1 pot,ERb coact inh,Smad3 inh,Calb biofilm kill
O=C(OCC(=O)N1CCN(C(=O)c2ccco2)CC1)c1cc(-c2ccc(Cl)c(Cl)c2Cl)nc2ccccc12,38,121,15,24,8
Cc1cc(C(=O)CSc2nc3ccccc3n2CCC#N)c(C)n1Cc1cccs1,7,273*,20,0,9
O=C(Nc1cccnc1)c1cc(-c2cccs2)on1,8,115,4,1,1
O=C(OCC(=O)N1CCN(C(=O)c2ccco2)CC1)c1cc(-c2ccco2)nc2ccccc12,92*[fluorescence artefact?],29,89*,13,7
COc1ccc(-c2nsc(SCC(=O)Nc3cc(C)on3)n2)cc1,3,241*[fluorescence artefact?],11,6,7
COc1ccc(N2CCN(C(=O)c3ccc4nc(N5CCCCC5)sc4c3)CC2)cc1,6,72,-1,1,16
O=C(O)c1ccc(C(=O)O)c(C(=O)O)c1.[NH-][C@@H]1CCCC[C@H]1[NH-].[Pt],nt,nt,nt,28,nt
CCCCC(=O)Nc1sc2c(c1C(N)=O)CCC2,-2,108,-1,15,4
O=C(O)CSCCc1ccccc1,nt,nt,nt,-16,nt
COc1ccccc1C(=O)Nc1nc(-c2ccc(S(=O)(=O)N3CCOCC3)cc2)cs1,1,399*[fluorescence artefact?],3,5,9
CC1CCN(C(=O)CCCOc2ccc(Cl)cc2)CC1,-22,105,1,-2,-4
O=C(CN1C(=O)NC2(CCCC2)C1=O)Nc1cccc(-c2nnc3n2CCCCC3)c1,-6,106,5,2,-2
CCOC(=O)c1csc(NC(=O)c2ccc(OC)c(OC)c2)n1,-24,279*[fluorescence artefact?],-3,2,9
CCCC/C(O)=N\S(=O)(=O)c1ccc(N=NN(C)C)cc1,16,90,-4,3,5
COc1ccccc1CNC(=O)c1cnccn1,61*[fluorescence artefact?],94,37,22,2
Cc1ccc2oc(-c3ccccc3)nc2c1,-4,98,-8,6,4
COc1cc(OC)cc(-c2nc(-c3cc4cc(C)ccc4nc3OC)no2)c1,11,175,37,21,5
O=C1c2cccc([N+](=O)[O-])c2C(=O)N1c1ncn[nH]1,nt,nt,nt,5,nt
Cc1ccc(NC(=O)c2cnc3scc(C)n3c2=O)c(C)c1,50*[fluorescence artefact?],220*,39,-13,12
Cc1cc2ccccc2nc1SCC(=O)N1c2ccccc2CC1C (centres undefined),1,101,0,-19,-3
Cc1ccc(C)c(-n2nnnc2SCC(=O)c2ccc3c(c2)NC(=O)CO3)c1,20,232*[fluorescence artefact?],2,-5,-4
CNc1oc(-c2ccccc2Cl)nc1C#N,-3,95,-9,-2,0
Cc1ccc(C(=O)CSC2=C(C#N)C(c3ccco3)CC(=O)N2)c(C)c1 (centres undefined),60*,69,64*,8,8
c1ccc2oc(-c3ccc(Nc4nc(N5CCCCC5)nc(N5CCOCC5)n4)cc3)nc2c1,20,93,28,11,8
CCOC(=O)CSc1nnc(Cc2cc(=O)[nH]c(=O)[nH]2)n1-c1ccc(Cl)cc1,0,119,96*[fluorescence artefact?],5,-4
SMILES,ERa SRC1 inh,ERa SRC1 pot,ERb coact inh,Smad3 inh,Calb biofilm kill
O=C(Nc1nnc(-c2ccco2)s1)C1CC1,0,94,18,4,5
[Cu].[NH-][C@H](CC(=O)O)C(=O)O.[NH-][C@H](CC(=O)O)C(=O)O,nt,nt,nt,3,nt
COc1ccccc1NC(=O)NC(N)=O,6,103,74*,-13,6
c1ccc(-n2ncc3c(N4CCN(c5ccccn5)CC4)nc(N4CCCCC4)nc32)cc1,-11,114,6,6,10
Cc1sc(NC(=O)CSc2nnc3scc(-c4ccccc4)n23)c(C#N)c1C,37,224*[fluorescence artefact?],34,-8,-2
NC(=O)c1c(NC(=O)CSc2nnc(-c3ccco3)n2-c2ccccc2)sc2c1CCC2,94*[fluorescence artefact?],28,82*[fluorescence artefact?],14,4
Cc1cc(-c2ccc(Cl)cc2)c(C#N)c(N)n1,39,285*[fluorescence artefact?],32,35,5
COc1cc(C(=S)N2CCCC2)cc(OC)c1O,63*[fluorescence artefact?],81,-10,-8,4
COc1ccccc1C(=O)Oc1ccc(C(C)C)cc1,-8,91,-7,9,58*
COC(=O)CSc1ncnc2c1sc1nc(N3CCOCC3)c3c(c12)CCCC3,12,391*[fluorescence artefact?],36,9,1
O=C(CSc1nc(Nc2ccccc2)nc(N2CCOCC2)n1)N1CCc2ccccc21,19,209*,4,2,2
Cc1ccc(-c2nc3cnccn3c2Nc2c(C)cccc2C)o1,0,91,-6,5,9
O=C(Cc1cccs1)Nc1ccc(-c2nnn(CC(=O)N3CCOCC3)n2)cc1,96*[fluorescence artefact?],16,93*,-4,4
CC(=O)Nc1nc2n(n1)C(c1ccc(Cl)cc1)C=C(C)N2 (centres undefined),9,98,7,63*,3
Cc1csc(NC(=O)CN(C)S(=O)(=O)c2cccc3cccnc23)n1,-8,138,-9,9,5
COc1ccccc1-n1cnnc1SCC(=O)c1cc(C)n(Cc2cccs2)c1C,6,106,0,-6,7
O=C1NC(c2cccs2)Nc2sc3c(c21)CCCC3 (centres undefined),-2,98,15,4,1
CCc1c(C)sc(NC(=O)CC#N)c1C#N,77*[fluorescence artefact?],40,64*[fluorescence artefact?],1,4
CCc1[nH]nc2c1C(c1cccc(OC(=O)N3CCOCC3)c1)C(C#N)=C(N)O2 (centres undefined),-32,563*,-4,0,8
COc1ccccc1NC(=O)COc1ccc(C(=O)OCC(=O)N2CCCC2=O)cc1OC,-5,349*[fluorescence artefact?],12,0,2
Cc1ccc2cc(CN(CC3CCCO3)C(=O)c3ccco3)c(=O)[nH]c2c1C (centres undefined),-9,116,54*,-5,5
CCOC(=O)c1sc2nc(CC(=O)OC)nc(NCc3ccc(Cl)cc3)c2c1C,37,339*[fluorescence artefact?],8,6,-1
C/C(N)=C(/C#N)C(=O)CSc1nnnn1-c1ccccc1,85*[fluorescence artefact?],7,90*[fluorescence artefact?],-4,5
COc1ccc(C2N=C(N)N=C(N)N2c2ccccc2OC)cc1OC (centres undefined),-6,110,-6,-5,-1
O=C(O)Cc1[nH]cnc1C(=O)O,nt,nt,nt,9,nt
SMILES,ERa SRC1 inh,ERa SRC1 pot,ERb coact inh,Smad3 inh,Calb biofilm kill
COC(=O)c1ccc(Cn2nnc3c(sc4nc(N5CCOCC5)c5c(c43)CCCC5)c2=O)o1,-5,106,-2,-3,2
CCOc1ccc2nc(NC(=O)CSc3nc4ccccc4c(=O)n3Cc3ccco3)sc2c1,17,138,53*[fluorescence artefact?],5,7
O=C(c1ccc2c(=O)n(Cc3ccc4c(c3)OCO4)c(=S)[nH]c2c1)N1CCCCC1,-18,97,-9,-12,11
CCOc1cccc(C(=O)Nc2nc(-c3ccc(S(=O)(=O)N4CCOCC4)cc3)cs2)c1,-2,166,-7,1,1
COc1ccc2c(C)cc(SCC(=O)c3ccc4c(c3)OCO4)nc2c1,16,300*[fluorescence artefact?],12,-4,4
Cc1nnc(NC(=O)Cn2cnc3c2c(=O)n(C)c(=O)n3C)s1,-11,102,-8,2,8
